The record followed here is PubChem BioAssay (EPA / NIEHS).

Activity calls are given as the source filed them. How the source made its calls: active means hit-call score of the fitted dose curve at least 0.9, where 1 is the maximum; inactive means score below 0.9.

A short description of this test: CCTE_Padilla_ZF_Score.General: CCTE's 144 Hour Post-fertilization zebrafish Assay Score for General Malformation, Padilla Lab (AID 2284411). The procedure:
CCTE_Padilla_ZF_Phenotype_Score is a whole embryo, multiplexed assay using zebrafish ova exposed for 144 hours post fertilization on a 96-well plate.CCTE_Padilla_ZF_Score.General is one of one assay component(s) measured or calculated from the CCTE_Padilla_ZF_Phenotype_Score assay. It is designed to make measurements of zebrafish development as detected with brightfield microscopy of developing zebrafish embryos.Data from the assay component CCTE_Padilla_ZF_Score.General was analyzed into 1 assay endpoints. This assay endpoint, CCTE_Padilla_ZF_Score.General, was analyzed in the positive analysis fitting direction relative to DMSO as the negative control and baseline of activity. Using a type of viability reporter, gain-of-signal activity can be used to understand changes in developmentals as they relate to the whole embryo. To generalize the intended target to other relatable targets, this assay endpoint is annotated to the zebrafish development intended target family, where the subfamily is embryonic morphogenesis.
Zebrafish husbandry: Wild type adult zebrafish (Danio rerio; undefined outbred stock obtained from Aquatic Research Organisms, Hampton, NH, 03842) were housed in an AAALAC-approved animal facility at 28C with a 14:10 h light: dark cycle (lights on at 08:30 h). Adult fish (2-3 females per male; density = 15-20 adults per tank) were kept in one of several 9-liter (L) flow-through colony tanks (Aquaneering Inc., San Diego, CA). All adults in a colony tank were placed in a 2 L (static) breeding tank (Aquatic Habitats, Apopka, FL) one hour prior to light onset. Typically, adults from two to three colony tanks were mated on the same day. Two hours after light onset the adults were returned to the colony tank. All embryos were gathered from each breeder tank, pooled, and placed in a 28C water bath for 2 h, followed by two washes with 0.06% bleach (v/v) in 10% Hanks' Balanced Salt Solution (13.7 mM NaCl 0.54 mM KCl, 25 uM Na2HPO4, 130 uM CaCl2 100 um MgSO4 and 420 um NaHCO3,), hereafter referred to as Hanks' solution, for 5 min in order to remove any residual bacteria or fungi. Immediately following washing, the embryos were examined, and healthy embryos were separated from dead or unfertilized eggs and moved into fresh Hanks'. Chemical exposures: Zebrafish embryos were exposed in 96-well plates. Between 6- and 8-hours post fertilization (hpf), healthy embryos (with chorions) were transferred, one embryo per well, into 96 well (0.5 mL) microtiter plates (Cell Culture-Treated, Flat-Bottom Microplate 96 well [Corning Costar, Kennebunk, ME; Cat 09-761-145]) filled with 200 uL of Hanks' solution. A random number generator was used to assign the order in which the rows of embryos were plated in 96 well plates each week. After plating, the embryos were dosed with 0.8 uL of the chemical dosing solution then immediately sealed with AlumaSeal II (Excel Scientific Inc, Victorville, CA) to prevent volatilization of the chemicals, and then placed in a leakproof secondary container. These containers were placed in an incubator maintained on a 14:10 h light: dark cycle at 26C for rearing. On 5 dpf, live larvae were gently moved out of the plate with test chemicals and into a new 96 well mesh plate (Millipore Corp., Bedford, MA) with just the Hanks' solution. Once within the mesh well plate, the animals were rinsed with 400 uL of fresh Hanks' three times, and then the plates were covered with a non-adhesive material (Microseal A, BioRad, Hercules, CA), plate lid added, and then plate sides wrapped in Parafilm (PM992, Bermis Company, Neenah, WI), and returned to the incubator. […]
In the case of `C=CC(C)(CCC=C(C)C)OC(C)=O` (stereo not given), the compound was classed as inactive.

As for `FC(F)=C(F)C(F)(F)C(F)(F)C(F)(F)C(F)F`, the outcome was inactive.

For `C=CC(F)(F)C(F)(F)C(F)(F)C(F)(F)F`, the compound was classed as inactive.

As for `O=CC(F)(F)C(F)(F)C(F)(F)C(F)F`, the compound was called inactive.

As a reminder, the AC50 is the midpoint of the concentration-response curve, whichever way the signal moves. On to `O=CC(F)(F)C(F)(F)C(F)(F)F`, for which the AC50 was 79.6 µM (active).

Take `COC1=CC(=O)C[C@@H](C)[C@]12Oc1c(Cl)c(OC)cc(OC)c1C2=O`: the outcome was inactive.

Turning to `FC1(F)C=CC(F)(F)C1(F)F`, the compound was classed as inactive.

With `FC(F)(F)C1(F)C(F)(F)C(F)(F)C(F)(F)C1(F)F`, the result was inactive.

Regarding `C=CC(=O)OCCC(F)(F)C(F)(F)C(F)(F)C(F)(F)C(F)(F)C(F)(F)C(F)(F)C(F)(F)F`, the compound was classed as inactive.

As to `O=C(O)CCC(F)(F)C(F)(F)C(F)(F)C(F)(F)C(F)(F)C(F)(F)F`, the compound was called inactive.

`FC(F)(F)N1C(F)(F)C(F)(F)OC(F)(F)C1(F)F`: the result was inactive.

For the compound `O=C(F)C(F)(F)C(F)(F)C(F)(F)C(=O)F`, the call was inactive.

For the compound `NC(C(F)(F)F)C(F)(F)F`, the compound was called inactive.

With `CN(CCO)S(=O)(=O)C(F)(F)C(F)(F)C(F)(F)C(F)(F)C(F)(F)C(F)(F)C(F)(F)C(F)(F)F`, the call was inactive.

On to `O=C(O)C(F)(F)OC(F)(F)C(F)(F)OC(F)(F)C(F)(F)OC(F)(F)C(F)(F)C(F)(F)C(F)(F)F`, for which the AC50 is 2.18 µM (active).

For `FC(OC(F)(F)C(F)(F)C(F)(F)F)C(F)(F)F` (stereo not given), the outcome was inactive.

Consider `COC(=O)C(F)(F)C(F)(F)C(F)(F)C(F)(F)C(F)(F)F`, for which the result was inactive.

As for `CCCCCCCCCCCCCCCCCC[N+](C)(C)Cc1ccccc1`, the compound was classed as inactive.

Regarding `O=C(CC(=O)C(F)(F)C(F)(F)C(F)(F)F)c1cccs1`, the compound was called inactive.

For the compound `O=P(O)(O)CCC(F)(F)C(F)(F)C(F)(F)C(F)(F)C(F)(F)C(F)(F)C(F)(F)C(F)(F)F`, the AC50 was 1.78 µM (active).

With `OCCN1CN(CCO)CN(CCO)C1`, the compound was called inactive.

Consider `OCC(F)(F)C(F)(F)C(F)(F)C(F)(F)C(F)(F)C(F)(F)C(F)(F)C(F)(F)C(F)(F)C(F)(F)C(F)(F)F`, for which the outcome was inactive.

On to `O=P(O)(O)CCC(F)(F)C(F)(F)C(F)(F)C(F)(F)C(F)(F)C(F)(F)F`, for which the result was inactive.

For `CC(C)(c1ccc(Oc2ccc(N)cc2)cc1)c1ccc(Oc2ccc(N)cc2)cc1`, the outcome was inactive.

As to `FC(F)(F)C1(F)C(F)(F)C(F)(F)C(F)(F)C(F)(C(F)(F)F)C1(F)F` (stereo not given), the compound was called inactive.

`O=C(OC(=O)C(F)(F)C(F)(F)F)C(F)(F)C(F)(F)F`: the compound was classed as inactive.

As for `O=C1c2ccc(O)c(O)c2C(=O)c2c(O)ccc(O)c21`, the call was inactive.

With `O=C1OC(=O)C(F)(F)C1(F)F`, the outcome was inactive.

Turning to `O=C(O)CCC(F)(F)C(F)(F)C(F)(F)C(F)(F)C(F)(F)F`, the AC50 was 10.7 µM (active).

With `FCOC(C(F)(F)F)C(F)(F)F`, the result was inactive.
